Laboratory results reported in PubChem BioAssay.
Calls of active or inactive are those of the source.

Columns and labels:
[1] = binders of probe aFSTL3 on microarray, primary screen, stem cell growth factor project, biochemical, small-molecule microarray, fluorescence 635/667 (AID 1064); conditions: higher = more signal;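 note: measures binding of the biotinylated anti-FSTL3 antibody to printed compounds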
[2] = binders from COS7 lysate, DM2A8 probe, primary screen, torsin A project, cell lysate, small-molecule microarray, fluorescence 635/667 (AID 1065); conditions: higher = more signal, COS7 lysate expressing mutant human TOR1A
[3] = binders of probe aFGF2 on microarray, primary screen, stem cell growth factor project, biochemical, small-molecule microarray, fluorescence 635/667 (AID 1067); conditions: higher = more signal;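 note: measures binding of biotinylated aFGF2 protein to printed compounds on slides; z-score merges feature fluorescence and signal-to-noise across triplicate slides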
[4] = binders of probe aFGF10 on microarray, primary screen, stem cell growth factor project, biochemical, small-molecule microarray, fluorescence 635/667 (AID 1071); conditions: higher = more signal;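 note: score merges 667 nm spot intensity and signal to noise from triplicate slides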
[5] = biological target: Neurogenic locus notch homolog protein 2 (Homo sapiens) (UniProt Q04721); assay: Notch2 binders on small-molecule microarrays, primary screen, biochemical, small-molecule microarray, 635 nm fluorescence, stem cell growth factors (AID 1073); conditions: Notch2 binding, higher = more signal
[6] = biological target: Pro-neuregulin-1, membrane-bound isoform (Homo sapiens) (UniProt Q02297); assay: NRG1 binders on small-molecule microarrays, primary screen, psychiatric disease protein project, biochemical, small-molecule microarray, fluorescence 635/667 (AID 1075); conditions: NRG1 binding, 635 nm fluorescence, higher = more signal;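 note: score combines 667 nm spot fluorescence with signal to noise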
[7] = system: Neuregulin-1 EGF-like domain; assay: binders of neuregulin-1 EGF-like domain, primary screen, biochemical, small-molecule microarray, 635 nm fluorescence (AID 1081); conditions: small-molecule microarray binding, higher = more signal;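 note: binding of the protein to compounds printed on small-molecule microarray slides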
[8] = FRG1 promoter luciferase signal modulators, primary screen, FRG1 inhibition for FSHD, cell-based, C2C12 myotubes, firefly/Renilla luciferase, luminescence (AID 1084); conditions: higher = more signal, called active from +8 up or from −8 down
[9] = binders of probe aFST on microarray, primary screen, stem cell growth factor project, biochemical, small-molecule microarray, fluorescence 635/667 (AID 1086); conditions: higher = more signal;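 note: score merges 667 nm fluorescence with signal-to-noise of each printed compound spot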
[10] = binders of probe aHhip on microarray, primary screen, stem cell growth factor project, biochemical, small-molecule microarray, fluorescence 635/667 (AID 1087); conditions: higher = more signal;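 note: score merges spot fluorescence at 667nm with spot signal to noise ratio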
[11] = system: PRMT1 (protein arginine N-methyltransferase 1); assay: PRMT1 binders on small-molecule microarrays, primary screen, biochemical, small-molecule microarray, 635 nm fluorescence (AID 1088); conditions: small-molecule microarray binding, higher = more signal;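 note: binding of Prmt1 protein to compounds spotted on small-molecule microarray slides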
[12] = yeast growth modulation, basal conditions, primary screen, YJM789 clinical isolate, OD600, 24 h (AID 1089);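 note: growth of clinical yeast isolate S. cerevisiae YJM 789 seeded 1000 cells per well; test concentration not given here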; conditions: S. cerevisiae YJM789 growth, higher = more signal, called active from +8 up or from −8 down
[13] = fission yeast growth modulation, primary screen, strain 972, OD600, 24 h, no modulator (AID 1090);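 note: basal condition with compound alone and no growth modifier present; test concentration not given here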; conditions: S. pombe 972 growth, higher = more signal, called active from +8 up or from −8 down
[14] = S. cerevisiae growth modulation with rapamycin, primary screen, strain BY4716, OD600, 96 h (AID 1091); conditions: higher = more signal, called active from +8 up or from −8 down; note: test concentration not given here
[15] = biological target: Torsin-1A-interacting protein 2 (Homo sapiens) (UniProt Q8NFQ8); assay: LULL1 binders on small-molecule microarray, primary screen, cell lysate, human LULL1 lysate, 635/667 nm fluorescence (AID 1092); conditions: hLULL1 lysate binding, 635 nm fluorescence, higher = more signal;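 note: probe is lysate of COS7 cells overexpressing human LULL1; score merges per-feature 667 nm fluorescence with signal-to-noise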
[16] = E. coli growth modulation, two-sided OD650, primary screen, E. coli filamentation project, strain DRC41, 24 h (AID 1093); conditions: OD650, 24 h, higher = more signal, called active from +8 up or from −8 down;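 note: MC1000 strain lacking acrAB efflux and sulA so SOS filamentation is blocked; test concentration not given here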
[17] = small-molecule microarray binders of probe aLefty2, primary screen, biochemical, biotinylated probe, 635/667 nm fluorescence (AID 1094); conditions: higher = more signal;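 note: score merges spot fluorescence near 667 nm with spot signal-to-noise ratio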
[18] = system: Noggin (protein binding on small-molecule microarray); assay: Noggin binders on small-molecule microarray, primary screen, biochemical, 635/667 nm fluorescence (AID 1095); conditions: 635 nm fluorescence, higher = more signal;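 note: score merges 667 nm feature fluorescence with signal to noise over triplicate slides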
[19] = biological target: Neurogenic locus notch homolog protein 3 (Homo sapiens) (UniProt Q9UM47); assay: NOTCH3 binders on small-molecule microarray, primary screen, biochemical, 635/667 nm fluorescence (AID 1096); conditions: NOTCH3 binding, 635 nm fluorescence, higher = more signal
[20] = small-molecule microarray binders of probe aEGFR, primary screen, biochemical, biotinylated probe, 635/667 nm fluorescence (AID 1097); conditions: higher = more signal;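 note: probe is a biotinylated anti-EGFR antibody binding compounds printed on slides; score combines fluorescence near 667 nm and signal to noise of each spot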

Torsin-1A-interacting protein 2 (Homo sapiens), sequence (Q8NFQ8 whole entry, looked up): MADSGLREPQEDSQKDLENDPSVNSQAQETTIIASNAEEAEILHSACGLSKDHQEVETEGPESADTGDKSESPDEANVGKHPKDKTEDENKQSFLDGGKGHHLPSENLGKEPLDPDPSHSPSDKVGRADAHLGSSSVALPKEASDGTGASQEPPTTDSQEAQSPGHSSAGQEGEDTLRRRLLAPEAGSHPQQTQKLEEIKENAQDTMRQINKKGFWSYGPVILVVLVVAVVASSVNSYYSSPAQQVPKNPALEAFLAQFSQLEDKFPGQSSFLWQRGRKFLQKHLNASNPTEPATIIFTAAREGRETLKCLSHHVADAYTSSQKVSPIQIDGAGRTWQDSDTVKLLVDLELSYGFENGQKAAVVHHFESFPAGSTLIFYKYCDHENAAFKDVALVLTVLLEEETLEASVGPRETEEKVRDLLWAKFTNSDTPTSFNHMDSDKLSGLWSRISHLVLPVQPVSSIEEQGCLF
Neurogenic locus notch homolog protein 2 (Homo sapiens), sequence (Q04721 whole entry, looked up, canonical isoform): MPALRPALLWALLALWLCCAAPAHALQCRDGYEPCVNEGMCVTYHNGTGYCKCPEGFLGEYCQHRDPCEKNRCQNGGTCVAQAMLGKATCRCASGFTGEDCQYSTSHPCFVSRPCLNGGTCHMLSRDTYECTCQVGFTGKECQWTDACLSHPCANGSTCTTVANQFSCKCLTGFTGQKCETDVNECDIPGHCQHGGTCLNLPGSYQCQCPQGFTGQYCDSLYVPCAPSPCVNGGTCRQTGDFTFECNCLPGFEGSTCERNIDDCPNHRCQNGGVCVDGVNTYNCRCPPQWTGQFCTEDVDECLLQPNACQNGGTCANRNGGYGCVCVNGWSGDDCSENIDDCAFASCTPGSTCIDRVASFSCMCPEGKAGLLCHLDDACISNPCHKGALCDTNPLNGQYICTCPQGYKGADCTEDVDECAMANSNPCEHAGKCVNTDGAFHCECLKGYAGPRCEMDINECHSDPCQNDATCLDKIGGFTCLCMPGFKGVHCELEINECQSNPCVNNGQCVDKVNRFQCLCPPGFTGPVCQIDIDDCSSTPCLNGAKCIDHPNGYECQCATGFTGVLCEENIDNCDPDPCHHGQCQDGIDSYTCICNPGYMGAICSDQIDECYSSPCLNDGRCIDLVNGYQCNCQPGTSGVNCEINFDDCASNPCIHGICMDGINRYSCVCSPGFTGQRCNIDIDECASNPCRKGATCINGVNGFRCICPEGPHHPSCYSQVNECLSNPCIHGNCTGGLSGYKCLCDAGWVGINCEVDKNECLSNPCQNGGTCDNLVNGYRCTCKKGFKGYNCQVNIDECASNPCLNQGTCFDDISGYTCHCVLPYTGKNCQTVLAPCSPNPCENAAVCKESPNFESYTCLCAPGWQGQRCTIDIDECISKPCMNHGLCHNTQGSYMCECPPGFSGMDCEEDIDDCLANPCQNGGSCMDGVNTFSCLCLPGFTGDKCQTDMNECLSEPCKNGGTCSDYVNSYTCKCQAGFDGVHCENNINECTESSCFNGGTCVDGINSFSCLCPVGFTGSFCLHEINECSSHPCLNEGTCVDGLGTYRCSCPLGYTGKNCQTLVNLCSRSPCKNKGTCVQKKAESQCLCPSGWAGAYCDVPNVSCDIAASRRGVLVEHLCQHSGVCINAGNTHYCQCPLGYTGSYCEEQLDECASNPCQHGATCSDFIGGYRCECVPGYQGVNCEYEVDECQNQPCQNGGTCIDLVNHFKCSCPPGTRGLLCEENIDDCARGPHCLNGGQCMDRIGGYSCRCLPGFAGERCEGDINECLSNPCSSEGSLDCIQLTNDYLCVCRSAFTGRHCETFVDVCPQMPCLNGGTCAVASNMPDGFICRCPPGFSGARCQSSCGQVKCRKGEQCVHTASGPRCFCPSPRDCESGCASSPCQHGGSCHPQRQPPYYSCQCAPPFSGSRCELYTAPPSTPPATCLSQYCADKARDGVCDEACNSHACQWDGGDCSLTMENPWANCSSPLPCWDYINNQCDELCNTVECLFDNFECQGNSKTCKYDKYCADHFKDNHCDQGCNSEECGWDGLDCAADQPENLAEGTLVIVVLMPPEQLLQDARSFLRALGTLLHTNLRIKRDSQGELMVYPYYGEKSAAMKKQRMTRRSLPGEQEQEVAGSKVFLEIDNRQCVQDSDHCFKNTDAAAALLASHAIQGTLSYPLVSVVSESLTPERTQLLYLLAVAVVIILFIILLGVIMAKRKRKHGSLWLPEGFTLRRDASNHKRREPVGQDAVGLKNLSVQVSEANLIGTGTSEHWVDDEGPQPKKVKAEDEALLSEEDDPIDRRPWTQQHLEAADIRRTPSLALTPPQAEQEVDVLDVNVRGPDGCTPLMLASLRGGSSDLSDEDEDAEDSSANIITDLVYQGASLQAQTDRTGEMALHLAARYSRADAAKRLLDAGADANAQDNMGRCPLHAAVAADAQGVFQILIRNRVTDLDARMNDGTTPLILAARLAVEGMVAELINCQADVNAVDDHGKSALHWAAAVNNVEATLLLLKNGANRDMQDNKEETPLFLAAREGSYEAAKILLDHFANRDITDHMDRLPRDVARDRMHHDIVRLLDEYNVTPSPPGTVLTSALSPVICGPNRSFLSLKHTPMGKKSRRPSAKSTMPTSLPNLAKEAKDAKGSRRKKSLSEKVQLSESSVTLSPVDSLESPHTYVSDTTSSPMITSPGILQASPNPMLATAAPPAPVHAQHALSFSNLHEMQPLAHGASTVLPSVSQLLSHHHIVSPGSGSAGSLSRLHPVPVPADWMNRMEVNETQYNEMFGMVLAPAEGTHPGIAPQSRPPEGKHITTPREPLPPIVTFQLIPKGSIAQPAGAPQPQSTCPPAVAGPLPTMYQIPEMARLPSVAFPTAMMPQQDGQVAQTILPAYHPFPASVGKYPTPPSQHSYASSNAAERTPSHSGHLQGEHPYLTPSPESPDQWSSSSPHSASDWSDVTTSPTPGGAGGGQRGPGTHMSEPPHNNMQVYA
Pro-neuregulin-1, membrane-bound isoform (Homo sapiens), sequence (Q02297 whole entry, looked up, the tested form may be a part, canonical isoform): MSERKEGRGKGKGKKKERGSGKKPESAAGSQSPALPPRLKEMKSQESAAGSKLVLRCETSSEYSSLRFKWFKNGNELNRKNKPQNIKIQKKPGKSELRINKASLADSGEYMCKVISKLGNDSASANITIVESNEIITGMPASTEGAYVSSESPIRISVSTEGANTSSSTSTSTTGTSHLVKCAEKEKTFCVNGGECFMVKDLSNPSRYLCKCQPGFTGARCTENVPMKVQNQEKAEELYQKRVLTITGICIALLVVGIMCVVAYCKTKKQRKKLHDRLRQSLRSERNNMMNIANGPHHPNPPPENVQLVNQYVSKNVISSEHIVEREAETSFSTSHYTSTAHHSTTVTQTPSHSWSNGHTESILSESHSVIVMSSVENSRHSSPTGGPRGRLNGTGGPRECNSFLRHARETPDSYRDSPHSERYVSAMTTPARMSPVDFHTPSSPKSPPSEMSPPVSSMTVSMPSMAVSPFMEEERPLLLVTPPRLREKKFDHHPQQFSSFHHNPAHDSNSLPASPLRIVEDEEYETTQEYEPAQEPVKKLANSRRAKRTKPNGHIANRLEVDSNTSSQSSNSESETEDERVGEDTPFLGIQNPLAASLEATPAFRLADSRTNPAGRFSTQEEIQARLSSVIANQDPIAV

Row | SMILES | composite z-score [1] | composite z-score [2] | composite z-score [3] | composite z-score [4] | composite z-score [5] | composite z-score [6] | composite z-score [7] | z-score [8] | composite z-score [9] | composite z-score [10] | composite z-score [11] | z-score [12] | z-score [13] | z-score [14] | composite z-score [15] | z-score [16] | composite z-score [17] | composite z-score [18] | composite z-score [19] | composite z-score [20]
1 | CCOC(=O)C[C@H]1[C@H](OC(=O)c2ccccc2-c2ccccc2)[C@@H](NC(=O)C2CCCCC2)c2cc(OCCCO)ccc2N1C(=O)Cc1ccc(OC)cc1 | 0.0253 | 0.154 | -0.0636 | 0.253 | 0.231 | -0.0991 | -0.163 | 0.277 (inactive) | 0.169 | -0.12 | 0.143 | -0.93 (inactive) | -0.0289 (inactive) | -0.144 (inactive) | 0.735 | -1.05 (inactive) | -0.132 | 0.159 | -0.292 | -0.139
2 | O=C(NCC(F)(F)F)[C@@H]1c2ccccc2C(=O)N(Cc2ccccc2C(F)(F)F)[C@H]1c1ccc(CO)cc1 | 0.597 | -0.0704 | -0.156 | 0.424 | -0.169 | 0.997 | 1.3 | -1.49 (inactive) | -0.181 | 0.113 | 0.928 | -0.268 (inactive) | -0.205 (inactive) | -0.503 (inactive) | 1.28 | 0.31 (inactive) | -0.062 | -0.416 | -0.258 | -0.274
3 | Cc1ccc(S[C@]2(C(=O)O)CC(=O)N(Cc3ccccc3Cl)[C@@H]2c2ccc(CO)cc2I)cc1 | 0.655 | 0.39 | 0.234 | 0.107 | -0.442 | -0.0683 | 1.09 | 0.11 (inactive) | 0.415 | -0.624 | 0.765 | -0.923 (inactive) | -1.71 (inactive) | 1.21 (inactive) | 0.198 | -0.852 (inactive) | -0.131 | -0.678 | -0.162 | 0.519
4 | Cc1cc(C)c(C(O)C2C=CC3C(=O)NC(=O)C3N2Nc2ccc(Cl)cc2Cl)c(C)c1 (stereo not given) | 0.246 | -0.33 | 0.059 | 0.495 | 1.49 | 1.65 | 1.01 | 2.81 (inactive) | 1.64 | -0.0618 | 1.2 | -1.67 (inactive) | -3.28 (inactive) | 2.14 (inactive) | 3.42 | -2.14 (inactive) | 0.114 | 0.364 | 0.874 | -0.0581
5 | COCCOC(=O)N1C(=O)[C@@]2(c3cc(C#CC4=CCCCC4)ccc31)[C@H](c1ccc(OCCO)cc1)N1[C@H](c3ccccc3)[C@H](c3ccccc3)OC(=O)[C@H]1[C@@H]2C(=O)N1CCN(c2ncccn2)CC1 | 0.0516 | 0.504 | 0.0664 | 0.874 | 1.31 | 0.521 | 1.05 | -0.64 (inactive) | 0.59 | 0.0053 | 1.46 | 0.372 (inactive) | 1.23 (inactive) | 3.64 (inactive) | 1.73 | 1.37 (inactive) | 0.0444 | 0.788 | 1.1 | 0.0289
